Source: PubChem BioAssay AID1159580 (chemical genetic matrix, 2015)
Screen size: about 5,500 compounds; about 2,000 (36%) were called active. Another 18% or so got no clear call; they are omitted. No stated cut-off is given here; in the data, active means normalized growth mostly below about 0.91 (no sharp cut-off); inconclusive means no clear call, values can overlap the other calls; inactive means mostly above about 0.92. This is one part of the list.

Experiment: chemical genetic growth profiling, strain panel (AID 1159580);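 further: tested at 20 µM; growth read once vehicle control cultures reached saturation at 30 °C; 1 = growth at the plate median or of vehicle wells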
Settings: growth OD

Measured: normalized growth

CCOc1ccc(NC(C)=O)cc1
inactive: S. cerevisiae deletion strains, locus YJR075W, strain HOC1, stronger effect = lower value 1.02 | S. cerevisiae deletion strains, locus YKL009W, strain mrt4, stronger effect = lower value 0.978 | S. cerevisiae deletion strains, locus YKL068W, stronger effect = lower value 0.976 | S. cerevisiae deletion strains, locus YKL085W, strain MDH1 (second series), stronger effect = lower value 0.985 | S. cerevisiae deletion strains, locus YKL085W, strain MDH1, stronger effect = lower value 0.985 | S. cerevisiae deletion strains, locus YKL160W, strain elf1, stronger effect = lower value 1.02 | S. cerevisiae deletion strains, locus YKL190W, strain CNB1, stronger effect = lower value 0.994 | S. cerevisiae deletion strains, locus YKR001C, strain vps1, stronger effect = lower value 0.98 | S. cerevisiae deletion strains, locus YKR026C, strain gcn3, stronger effect = lower value 1.01 | S. cerevisiae deletion strains, locus YKR091W, strain srl3, stronger effect = lower value 1.01 | S. cerevisiae deletion strains, locus YLL001W, strain dnm1, stronger effect = lower value 1.01 | S. cerevisiae deletion strains, locus YLL026W, stronger effect = lower value 1.01 | S. cerevisiae deletion strains, locus YLL041C, strain sdh2, stronger effect = lower value 1.02 | S. cerevisiae deletion strains, locus YLR027C, strain aat2, stronger effect = lower value 1.01 | S. cerevisiae deletion strains, locus YLR039C, strain RIC1, stronger effect = lower value 1.01 | S. cerevisiae deletion strains, locus YLR058C, strain SHM2, stronger effect = lower value 0.994 | S. cerevisiae deletion strains, locus YLR102C, strain apc9, stronger effect = lower value 0.976 | S. cerevisiae deletion strains, locus YLR113W, strain HOG1, stronger effect = lower value 0.997 | S. cerevisiae deletion strains, locus YLR221C, strain rsa3, stronger effect = lower value 0.999 | S. cerevisiae deletion strains, locus YLR258W, strain gsy2, stronger effect = lower value 1.02 | S. cerevisiae deletion strains, locus YLR262C, strain YPT6 (second series), stronger effect = lower value 1.03 | S. cerevisiae deletion strains, locus YLR262C, strain YPT6, stronger effect = lower value 0.999 | S. cerevisiae deletion strains, locus YLR268W, strain sec22, stronger effect = lower value 1.01 | S. cerevisiae deletion strains, locus YLR320W, strain mms22, stronger effect = lower value 1 | S. cerevisiae deletion strains, locus YLR330W, strain CHS5, stronger effect = lower value 0.993 | S. cerevisiae deletion strains, locus YLR342W, strain FKS1 (second series), stronger effect = lower value 0.957 | S. cerevisiae deletion strains, locus YLR342W, strain FKS1, stronger effect = lower value 1.03 | S. cerevisiae deletion strains, locus YLR357W, strain rsc2, stronger effect = lower value 1.01 | S. cerevisiae deletion strains, locus YLR370C, strain arc18, stronger effect = lower value 1.01 | S. cerevisiae deletion strains, locus YLR371W, strain rom2, stronger effect = lower value 0.962 | S. cerevisiae deletion strains, locus YLR384C, strain iki3, stronger effect = lower value 1.02 | S. cerevisiae deletion strains, locus YLR418C, strain cdc73, stronger effect = lower value 1 | S. cerevisiae deletion strains, locus YML016C, strain PPZ1, stronger effect = lower value 0.996 | S. cerevisiae deletion strains, locus YML032C, strain rad52, stronger effect = lower value 0.994 | S. cerevisiae deletion strains, locus YML120C, strain ndi1, stronger effect = lower value 1.02 | S. cerevisiae deletion strains, locus YML124C, strain tub3, stronger effect = lower value 0.99 | S. cerevisiae deletion strains, locus YMR058W, strain fet3, stronger effect = lower value 1.01 | S. cerevisiae deletion strains, locus YMR078C, strain ctf18, stronger effect = lower value 0.991 | S. cerevisiae deletion strains, locus YMR125W, strain sto1, stronger effect = lower value 1.02 | S. cerevisiae deletion strains, locus YMR129W, stronger effect = lower value 1.01 | S. cerevisiae deletion strains, locus YMR205C, strain PFK2, stronger effect = lower value 1.03 | S. cerevisiae deletion strains, locus YMR223W, strain ubp8, stronger effect = lower value 0.988 | S. cerevisiae deletion strains, locus YMR231W, strain pep5, stronger effect = lower value 1.01 | S. cerevisiae deletion strains, locus YMR263W, strain SAP30, stronger effect = lower value 1.01 | S. cerevisiae deletion strains, locus YMR307W, strain GAS1, stronger effect = lower value 0.978 | S. cerevisiae deletion strains, locus YNL067W, strain RPL9B, stronger effect = lower value 1.03 | S. cerevisiae deletion strains, locus YNL071W, strain lat1, stronger effect = lower value 1.01 | S. cerevisiae deletion strains, locus YNL128W, strain TEP1, stronger effect = lower value 1.02 | S. cerevisiae deletion strains, locus YNL153C, strain GIM3, stronger effect = lower value 1.01 | S. cerevisiae deletion strains, locus YNL183C, strain NPR1, stronger effect = lower value 0.995 | S. cerevisiae deletion strains, locus YNL209W, strain ssb2, stronger effect = lower value 1.02 | S. cerevisiae deletion strains, locus YNL233W, strain BNI4, stronger effect = lower value 1.01 | S. cerevisiae deletion strains, locus YNL248C, strain rpa49, stronger effect = lower value 1.02 | S. cerevisiae deletion strains, locus YNL250W, strain rad50, stronger effect = lower value 0.991 | S. cerevisiae deletion strains, locus YNL271C, strain bni1, stronger effect = lower value 0.972 | S. cerevisiae deletion strains, locus YNL298W, strain CLA4, stronger effect = lower value 0.989 | S. cerevisiae deletion strains, locus YNL307C, strain MCK1, stronger effect = lower value 0.991 | S. cerevisiae deletion strains, locus YNL322C, strain KRE1 (second series), stronger effect = lower value 1.01 | S. cerevisiae deletion strains, locus YNL322C, strain KRE1, stronger effect = lower value 1 | S. cerevisiae deletion strains, locus YNR049C, strain mso1, stronger effect = lower value 1.02 | S. cerevisiae deletion strains, locus YNR052C, strain pop2, stronger effect = lower value 0.987 | S. cerevisiae deletion strains, locus YOL006C, strain TOP1, stronger effect = lower value 1.15 | S. cerevisiae deletion strains, locus YOL012C, strain htz1 1.55 | S. cerevisiae deletion strains, locus YOL147C, strain pex11, stronger effect = lower value 0.993 | S. cerevisiae deletion strains, locus YOR001W, strain rrp6, stronger effect = lower value 1.02 | S. cerevisiae deletion strains, locus YOR061W, strain CKA2, stronger effect = lower value 0.996 | S. cerevisiae deletion strains, locus YOR069W, strain VPS5, stronger effect = lower value 1.07 | S. cerevisiae deletion strains, locus YOR070C, strain gyp1, stronger effect = lower value 1.02 | S. cerevisiae deletion strains, locus YOR080W, strain dia2, stronger effect = lower value 1.02 | S. cerevisiae deletion strains, locus YOR083W, strain WHI5, stronger effect = lower value 1.02 | S. cerevisiae deletion strains, locus YOR106W, strain vam3, stronger effect = lower value 1.01 | S. cerevisiae deletion strains, locus YOR136W, strain idh2, stronger effect = lower value 0.996 | S. cerevisiae deletion strains, locus YOR144C, strain elg1, stronger effect = lower value 0.997 | S. cerevisiae deletion strains, locus YOR184W, strain ser1, stronger effect = lower value 0.973 | S. cerevisiae deletion strains, locus YOR231W, strain MKK1, stronger effect = lower value 0.978 | S. cerevisiae deletion strains, locus YOR265W, strain rbl2, stronger effect = lower value 1.01 | S. cerevisiae deletion strains, locus YOR270C, strain vph1, stronger effect = lower value 1.02 | S. cerevisiae deletion strains, locus YOR290C, strain snf2, stronger effect = lower value 1.01 | S. cerevisiae deletion strains, locus YOR316C, strain cot1, stronger effect = lower value 0.983 | S. cerevisiae deletion strains, locus YPL051W, strain arl3, stronger effect = lower value 1 | S. cerevisiae deletion strains, locus YPL055C, strain LGE1, stronger effect = lower value 1.05 | S. cerevisiae deletion strains, locus YPL078C, strain atp4, stronger effect = lower value 1.01 | S. cerevisiae deletion strains, locus YPL106C, strain sse1, stronger effect = lower value 1.02 | S. cerevisiae deletion strains, locus YPL240C, strain hsp82, stronger effect = lower value 1.02 | S. cerevisiae deletion strains, locus YPL241C, strain CIN2, stronger effect = lower value 1.04 | S. cerevisiae deletion strains, locus YPL256C, strain CLN2, stronger effect = lower value 1.01 | S. cerevisiae deletion strains, locus YPR119W, strain clb2, stronger effect = lower value 0.989 | S. cerevisiae deletion strains, locus YPR141C, strain kar3, stronger effect = lower value 0.993 | S. cerevisiae deletion strains, locus YPR163C, strain tif3, stronger effect = lower value 0.995 | S. cerevisiae deletion strains, locus YPR167C, strain met16, stronger effect = lower value 0.978 | S. cerevisiae deletion strains, strain wtn01, stronger effect = lower value 0.989 | S. cerevisiae strains, strain wild type, stronger effect = lower value 0.992
